Measurements reported in PubChem BioAssay (NCATS).
Values joined by “and” are separate entries in the source; they are usually repeats but may differ in a detail not shown here. Equal values may be shown once. Results filed as inconclusive are left out. Active and inactive are the calls of the source. Unless noted, calls come from the whole dose curve; as a rule, active = well fitted curve in the direction sought with a large enough effect; inconclusive = small, poorly fitted or top-dose-only effect, or another doubt; inactive = no such curve, though single readings can be large; an effect the other way counts as inactive or inconclusive.

Assays:
[1] = Cell Viability - Mesenchymal (AID 546);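 note: cells exposed to compound for 40 hours before reading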
Procedure, shortened: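 Human kidney mesenchymal cells from normal renal glomeruli, 1000 cells/well, rested 5 hr at 37 °C, then treated 40 hr at 37 °C in complete medium. Cellular ATP read by CellTiter-Glo luminescence; AC50 from Hill-equation fits.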

[2] = Cellular Toxicity (caspase-3) HepG2 (AID 654); note: potency is the fitted concentration of half-maximal effect;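 for caspase-3 activation: cells exposed to compound for 16 hours before reading; 0% = DMSO alone and 100% = caspase signal from 100 µM tamoxifen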
Procedure, shortened: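 Cells plated 5 hr at 37 °C, compound added, incubated 16 hr at 37 °C. Caspase-Glo 3/7 reagent followed, 20 min at room temperature, then luminescence read. Activation scored as signal increase; AC50 from Hill fit.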

[3] = Cellular Toxicity (caspase-3) Jurkat (AID 655); conditions: Jurkat caspase-3 activation, luminescence; caspase-3 activation: at 92.2 µM (top of the series), DMSO = 0%, tamoxifen = 100%;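 note: cells exposed to compound for 16 h at 37 °C before reading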; note: potency is the fitted concentration of half-maximal effect
Procedure, shortened: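 Luminescent caspase-3/7 readout (aminoluciferin substrate cleavage) in human T-cell leukemia Jurkat cells after 16 hr compound exposure. Concentration-response normalized to DMSO and 100 uM tamoxifen; AC50 by standard Hill equation.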

[4] = Cellular Toxicity (caspase-3) HUV-EC-C (AID 656)
Procedure, shortened: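 Luminescent caspase-3/7 activation (aminoluciferin substrate cleavage) in HUV-EC-C cells after 16 hr compound exposure, 37°C. Signal normalized to DMSO basal and 100 uM tamoxifen as 100%; AC50 from concentration-response fitted with the Hill equation.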

[5] = Cellular Toxicity (caspase-3) SHSY5Y (AID 657); note: potency is the fitted concentration of half-maximal effect
Procedure, shortened: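 Luminescent caspase-3/7 readout (aminoluciferin release) in SH-SY5Y cells after 16 h compound exposure in complete medium. Activity scaled between DMSO basal and 10 uM staurosporine as 100%; concentration-response fitted to Hill equation for AC50.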

[6] = Cellular Toxicity (caspase-3) BJ (AID 658);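 note: 0% = DMSO basal and 100% = 10 µM staurosporine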
Procedure, shortened: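 BJ human foreskin fibroblasts, 1000 cells/well, treated 16 hours at 37 °C in complete medium; caspase 3/7 activity by Caspase-Glo luminescence after 1 hr at room temperature. Normalized to DMSO and 10 uM staurosporine; AC50 from Hill fits.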

[7] = Cellular Toxicity (caspase-3) MRC-5 (AID 659);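 note: 0% = DMSO basal and 100% = 10 µM staurosporine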
Procedure, shortened: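 MRC-5 human normal lung fibroblasts, 1500 cells/well, treated 16 h at 37 °C in complete medium. Caspase 3/7 measured by Caspase-Glo luminescence after 1 h at room temperature. Normalized to DMSO and 10 uM staurosporine; AC50 from Hill fit.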

[8] = Cellular Toxicity (caspase-3) Mesangial (AID 660);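 note: combined caspase 3 and 7 activity read by Caspase-Glo luminescence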
Procedure, shortened: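 Mesangial cells, 1000/well, 5 h settle at 37 °C; compound 16 h, 37 °C; Caspase-Glo 3/7 reagent 20 min RT; luminescence. Norm.: DMSO = 0%, tamoxifen 100 uM = 100%. AC50, Hill fit.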

[9] = Cellular Toxicity (caspase-3) SK-N-SH (AID 661);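 note: 0% = DMSO basal and 100% = 10 µM staurosporine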
Procedure, shortened: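 Human neuroblastoma SK-N-SH, 1500 cells/well, 5 hr pre-incubation, then compound 16 hr, 37 °C. Caspase-Glo 3/7 reagent, 1 hr RT, luminescence. Norm. to DMSO/10 uM staurosporine; Hill-fit AC50.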

[10] = Cellular Toxicity (caspase-3) H-4-II-E (AID 663); conditions: H-4-II-E rat hepatoma, scaled: DMSO 0%, 100 µM tamoxifen 100%; at 92.2 µM (top of the series);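 note: cells exposed to compound for 16 hr before readout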
Procedure, shortened: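 Rat hepatoma H-4-II-E cells (1500/well) plated 5 hr, then exposed to compound titrations for 16 hr at 37 °C. Caspase-Glo 3/7 luminescence read after 20 min at RT; data normalized to DMSO and 100 uM tamoxifen, AC50 from Hill fits.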

[11] = Cellular Toxicity (caspase-3) Hek293 (AID 664);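 note: cells exposed to compound for 16 h at 37 °C before readout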
Procedure, shortened: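 Cells plated, 5 hr at 37 °C; compounds added; 16 hr at 37 °C; Caspase-Glo 3/7 reagent, 20 min RT; luminescence read. Activation expressed relative to DMSO and 100 uM tamoxifen, AC50 by Hill model.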

[12] = Cellular Toxicity (caspase-3) N2a (AID 665);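 note: compound exposure lasted 16 h at 37 °C before readout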
Procedure, shortened: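 N2a cells, 1500/well, 5 h settle at 37 °C; cpd 16 h, 37 °C; Caspase-Glo 3/7, 1 h RT; luminescence. Norm: DMSO = 0, 10 uM staurosporine = 100%. AC50, Hill fit.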

[13] = Cellular Toxicity (caspase-3) NIH 3T3 (AID 666);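 note: 0% = DMSO basal and 100% = 100 µM tamoxifen stimulation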
Procedure, shortened: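 Luminescence from aminoluciferin released by caspase-3/7 cleavage of a peptide substrate served as read-out. Mouse fibroblast NIH 3T3 cells were exposed to compounds over a concentration range for 16 hours, and AC50 values came from standard Hill modelling.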

[14] = Cellular Toxicity (caspase-3) Renal Proximal Tubule (AID 667);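 note: cells exposed to compound for 16 hours at 37 °C before detection; 0% = DMSO basal and 100% = 10 µM staurosporine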
Procedure, shortened: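 Luminescent caspase 3/7 signal from peptide-aminoluciferin cleavage measures apoptosis in freshly isolated rat kidney proximal tubule cells after 16 h compound exposure. Concentration-response data are normalized to DMSO and 10 uM staurosporine, and AC50 values come from Hill equation fits.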

[15] = target: Cytochrome P450 3A4 (Homo sapiens) (UniProt P08684); test: qHTS Assay for Inhibitors and Substrates of Cytochrome P450 3A4 (AID 884); note: % is set by controls: 0 for no effect and ±100 for the full control effect; nearly all actives have a fitted effect of over 50% in size
Cytochrome P450 3A4 (Homo sapiens), sequence (P08684 whole entry, looked up): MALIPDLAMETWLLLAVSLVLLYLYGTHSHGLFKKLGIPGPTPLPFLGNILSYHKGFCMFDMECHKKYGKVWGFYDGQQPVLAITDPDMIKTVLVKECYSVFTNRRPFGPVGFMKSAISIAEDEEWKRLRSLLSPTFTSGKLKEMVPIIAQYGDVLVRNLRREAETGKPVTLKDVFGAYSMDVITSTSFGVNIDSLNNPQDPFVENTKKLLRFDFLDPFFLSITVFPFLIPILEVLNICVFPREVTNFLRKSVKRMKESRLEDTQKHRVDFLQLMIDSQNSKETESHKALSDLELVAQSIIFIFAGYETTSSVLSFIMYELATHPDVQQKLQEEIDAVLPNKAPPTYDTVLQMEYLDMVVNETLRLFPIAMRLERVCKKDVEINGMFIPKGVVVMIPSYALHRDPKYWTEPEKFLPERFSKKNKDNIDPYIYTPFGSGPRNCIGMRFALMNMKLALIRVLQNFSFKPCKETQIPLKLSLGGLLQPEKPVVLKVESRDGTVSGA
Procedure, shortened: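 20 nM human CYP3A4 with 25 uM Luciferin-PPXE (at KM) in 200 mM KPO4, preincubated 10 min with compound; NADPH regeneration started a 60 min RT reaction. Luciferin detected by luminescence, normalized to 57 uM ketoconazole as full inhibition.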

[16] = target: Guanine nucleotide-binding protein G(i) subunit alpha-1 (Homo sapiens) (UniProt P63096); test: qHTS Assay for Inhibitors of RGS12 GoLoco Motif Activity (Green Fluorophore) (AID 879);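 note: 0% = labeled peptide with Gαi1 and full inhibition = labeled peptide alone without protein; negative values mean loss of peptide binding seen as reduced polarization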
Guanine nucleotide-binding protein G(i) subunit alpha-1 (Homo sapiens), sequence (P63096 whole entry, looked up): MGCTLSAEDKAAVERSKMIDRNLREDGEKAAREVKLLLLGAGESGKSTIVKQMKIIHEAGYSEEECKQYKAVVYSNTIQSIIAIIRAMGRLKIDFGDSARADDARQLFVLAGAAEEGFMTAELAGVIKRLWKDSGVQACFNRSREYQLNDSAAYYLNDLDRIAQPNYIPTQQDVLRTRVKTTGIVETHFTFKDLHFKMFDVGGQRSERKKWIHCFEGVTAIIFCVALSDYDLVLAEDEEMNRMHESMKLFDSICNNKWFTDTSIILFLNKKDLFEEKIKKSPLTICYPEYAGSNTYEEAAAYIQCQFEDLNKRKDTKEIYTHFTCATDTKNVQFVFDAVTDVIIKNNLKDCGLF
Procedure, shortened: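 Fluorescence polarization assay: 50 nM Gαi1 with 10 nM FITC-labeled RGS12 GoLoco peptide in 10 mM Tris pH 7.5, 150 mM NaCl, 0.1 mM GDP, 0.05% NP40, 10 min at room temperature with compound.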

[17] = target: Cytochrome P450 3A4 (Homo sapiens) (UniProt P08684); test: qHTS Assay for Activators of Cytochrome P450 3A4 (AID 885); note: nearly all actives have a fitted effect of over 65% in size
Procedure, shortened: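 Human CYP3A4 (20 nM) with Luciferin-PPXE at 25 uM (its KM) in 200 mM KPO4; 10 min compound preincubation, then NADPH regeneration and 60 min reaction at RT. Luciferin read by luminescence; normalized to 57 uM ketoconazole full inhibition.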

[18] = target: Cytochrome P450 2C9 (Homo sapiens) (UniProt P11712); test: qHTS Assay for Inhibitors and Substrates of Cytochrome P450 2C9 (AID 883); note: nearly all actives have a fitted effect of over 60% in size; note: potency is the fitted concentration of half-maximal effect
Cytochrome P450 2C9 (Homo sapiens), sequence (P11712 whole entry, looked up): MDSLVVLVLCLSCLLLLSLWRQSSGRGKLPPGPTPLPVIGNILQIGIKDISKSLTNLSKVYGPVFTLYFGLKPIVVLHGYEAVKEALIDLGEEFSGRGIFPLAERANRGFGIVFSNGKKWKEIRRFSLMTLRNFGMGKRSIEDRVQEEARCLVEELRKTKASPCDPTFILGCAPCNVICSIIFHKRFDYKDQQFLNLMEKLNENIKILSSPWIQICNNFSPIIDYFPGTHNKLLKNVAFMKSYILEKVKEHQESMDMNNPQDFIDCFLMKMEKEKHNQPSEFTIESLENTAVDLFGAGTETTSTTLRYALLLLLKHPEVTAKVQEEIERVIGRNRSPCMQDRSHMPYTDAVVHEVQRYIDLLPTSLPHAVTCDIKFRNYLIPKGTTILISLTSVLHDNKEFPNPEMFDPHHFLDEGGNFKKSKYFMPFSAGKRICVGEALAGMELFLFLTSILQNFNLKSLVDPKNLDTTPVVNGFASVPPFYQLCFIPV
Procedure, shortened: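 Human CYP2C9 (10nM) with Luciferin-H at 100uM (its KM) in 25mM KPO4; compound preincubated 10 min at 37C, then NADPH regeneration for 60 min at 37C. Luciferin read by luminescence after detection reagent; normalized to 57uM sulphaphenazole as full inhibition.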

[19] = target: Cytochrome P450 2C19 (Homo sapiens) (UniProt P33261); test: qHTS Assay for Inhibitors and Substrates of Cytochrome P450 2C19 (AID 899); note: % is set by controls: 0 for no effect and ±100 for the full control effect; nearly all actives have a fitted effect of over 60% in size
Cytochrome P450 2C19 (Homo sapiens), sequence (P33261 whole entry, looked up): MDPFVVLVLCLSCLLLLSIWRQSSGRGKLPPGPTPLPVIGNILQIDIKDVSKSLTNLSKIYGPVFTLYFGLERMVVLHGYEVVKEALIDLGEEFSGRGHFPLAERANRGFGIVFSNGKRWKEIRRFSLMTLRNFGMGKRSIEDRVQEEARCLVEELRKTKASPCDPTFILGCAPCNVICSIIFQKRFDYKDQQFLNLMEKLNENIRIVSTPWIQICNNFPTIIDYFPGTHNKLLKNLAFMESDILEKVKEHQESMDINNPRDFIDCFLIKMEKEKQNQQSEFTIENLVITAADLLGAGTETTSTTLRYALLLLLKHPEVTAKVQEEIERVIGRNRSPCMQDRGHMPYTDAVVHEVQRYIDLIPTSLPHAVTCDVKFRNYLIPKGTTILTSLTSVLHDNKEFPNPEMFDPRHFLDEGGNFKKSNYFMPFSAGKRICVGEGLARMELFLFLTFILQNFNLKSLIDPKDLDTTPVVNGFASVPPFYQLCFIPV
Procedure, shortened: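 5 nM human CYP2C19 with 10uM Luciferin-H EGE (at KM) in 50mM KPO4, compound preincubated 10 min at 37C, then NADPH regeneration for 60 min at 37C. Luciferin read by luminescence after detection reagent; normalized to 57uM ketoconazole as full inhibition.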

[20] = qHTS Assay for Identification of Small Molecule Antagonists for NFkB Signaling Pathway (AID 895; active = well fitted inhibition curve with a large enough effect in the signal ratio, with a control signal flat, not every such curve was filed as active; the % refers to the signal ratio; note: % is set by controls: 0 for no effect and ±100 for the full control effect)
Procedure, shortened: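 ME-180 NFkB-bla cells (beta-lactamase under NFkB response element), plated overnight, treated with compound then 10 pM TNF alpha (about EC50) for 5 hrs at 37 C. LiveBLAzer FRET read at 460/530 nm emission, 405 nm excitation.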

Oc1ccccc1-c1ccccc1
active: caspase-3 activation [3] 82.5%
inactive: outcome [1] | Potency [2] | outcome [4] | Potency [5] | outcome [6] | outcome [7] | outcome [8] | outcome [9] | caspase-3 activation [10] -0.124% | outcome [11] | outcome [12] | outcome [13] | outcome [14] | Potency [15]

O=c1[nH]c2ccccc2n1CCCN1CCC(n2c(=O)[nH]c3cc(Cl)ccc32)CC1
inactive: outcome [16]

NN=C(N)N
inactive: outcome [16] | outcome [17]

N[C@@H](Cc1ccc(N(CCCl)CCCl)cc1)C(=O)O
active: Potency [2] 31.6 µM | Potency [3] 25.1 µM | Potency [5] 2.51 µM | caspase-3 activation [10] 116%
inactive: outcome [4] | outcome [6] | outcome [7] | outcome [11] | outcome [12] | outcome [17]

Cc1ncc(CNC(=O)N(CCCl)N=O)c(N)n1
inactive: outcome [16]

N#CC(C#N)=Cc1ccc(O)c(O)c1
inactive: outcome [16] | Potency [19]
active: Potency [18] 7.94 µM

Clc1cccc(N2CCNCC2)c1
inactive: outcome [16] | outcome [17]

CCCC(C)(COC(N)=O)COC(=O)NC(C)C (centres undefined)
inactive: outcome [1] | Potency [2] | caspase-3 activation [3] 1.39% | outcome [4] | Potency [5] | outcome [6] | outcome [7] | outcome [8] | outcome [9] | caspase-3 activation [10] 0.766% | outcome [11] | outcome [12] | outcome [13] | outcome [14] | outcome [16] | outcome [17]

Oc1cccc2cccnc12
inactive: outcome [1] | Potency [2] | caspase-3 activation [3] 7.85% and 22.6% | outcome [4] | Potency [5] | outcome [6] | outcome [7] | outcome [9] | caspase-3 activation [10] 5.58% and 5.31% | outcome [11] | outcome [12] | outcome [13] | outcome [14] | Potency [15]

CCn1cc(C(=O)O)c(=O)c2ccc(C)nc21
inactive: outcome [16]

OCCOc1ccccc1
inactive: outcome [1] | Potency [2] | caspase-3 activation [3] -1.54% | outcome [4] | Potency [5] | outcome [6] | outcome [7] | outcome [8] | outcome [9] | caspase-3 activation [10] -1.74% | outcome [11] | outcome [12] | outcome [13] | outcome [14] | Potency [15]

Oc1ccc(Cl)cc1Cc1ccccc1
inactive: outcome [1] | Potency [2] | caspase-3 activation [3] 18.5% | outcome [4] | Potency [5] | outcome [6] | outcome [7] | outcome [8] | outcome [9] | caspase-3 activation [10] 2.16% | outcome [11] | outcome [12] | outcome [13] | outcome [14]

Fc1ccc(C(OCCN2CCN(CCCc3ccccc3)CC2)c2ccc(F)cc2)cc1
inactive: outcome [16]

C[C@]12C/C(=C/O)C(=O)C[C@@H]1CC[C@@H]1[C@@H]2CC[C@@]2(C)[C@H]1CC[C@]2(C)O
inactive: outcome [1] | caspase-3 activation [3] 15% | outcome [4] | Potency [5] | outcome [6] | outcome [7] | outcome [8] | outcome [9] | outcome [13]

Nc1ccncc1
inactive: outcome [16]

CC(=O)[C@H]1CC[C@H]2[C@@H]3CC[C@H]4C[C@H](O)CC[C@]4(C)[C@H]3C(=O)C[C@]12C
inactive: outcome [16]

CNCC(O)c1ccc(O)cc1 (centres undefined)
inactive: outcome [1] | Potency [2] | caspase-3 activation [3] 2.25% | outcome [4] | Potency [5] | outcome [6] | outcome [7] | outcome [8] | outcome [9] | caspase-3 activation [10] -0.124% | outcome [11] | outcome [12] | outcome [13] | outcome [14] | outcome [16] | Potency [15]

Clc1ccc(COC(Cn2ccnc2)c2ccc(Cl)cc2Cl)cc1 (centres undefined)
active: caspase-3 activation [3] 99.7%
inactive: Potency [5] | outcome [6] | outcome [7] | outcome [8] | outcome [9] | outcome [12] | outcome [13] | outcome [14] | outcome [17]

Cc1cccc(C)c1NC1=NCCCS1
inactive: outcome [16]

c1ccc2c(c1)Nc1ccccc1S2
inactive: outcome [1] | Potency [2] | caspase-3 activation [3] 0.561% | outcome [4] | Potency [5] | outcome [6] | outcome [7] | outcome [8] | outcome [9] | caspase-3 activation [10] -0.251% | outcome [11] | outcome [12] | outcome [13] | outcome [14]

O=c1[nH]c2ccccc2n1C1CCN(CCCC(c2ccc(F)cc2)c2ccc(F)cc2)CC1
inactive: outcome [16] | Potency [18] | Potency [15]

COc1ccccc1N1CCNCC1
inactive: outcome [16] | Potency [15] | Potency [19]

NCC1(CC(=O)O)CCCCC1
inactive: outcome [16] | Potency [18] | Potency [15] | Potency [19]

NCC(O)c1ccc(O)cc1 (centres undefined)
inactive: outcome [1] | Potency [2] | caspase-3 activation [3] -0.0147% | outcome [4] | Potency [5] | outcome [6] | outcome [7] | outcome [8] | outcome [9] | caspase-3 activation [10] -0.161% | outcome [11] | outcome [12] | outcome [13] | outcome [14] | Potency [15]

CCCN1CCC[C@@H]2Cc3[nH]ncc3C[C@H]21
inactive: outcome [16] | Potency [15] | Potency [20]

CCOP(=S)(OCC)Oc1cc(C)nc(C(C)C)n1
inactive: outcome [1] | Potency [2] | caspase-3 activation [3] 1.42% | outcome [4] | Potency [5] | outcome [6] | outcome [7] | outcome [8] | outcome [9] | caspase-3 activation [10] -0.387% | outcome [11] | outcome [12] | outcome [13] | outcome [14]
